In ChEMBL document CHEMBL3988442, “University of Dundee, Small-Polar-MMV Screening Library” (2021):
For some assays here: Results with a measured potency or affinity are listed apart.

Legend:
Design in all cases: scale not given: direction of the effect not stated beside the values
[1] = molecular target: Protein translocase subunit SecA (Escherichia coli (strain K12)) (UniProt P10408); test: Assay to Identify E. coli SecA ATPase Inhibitors; type: functional; conditions: 30 µM
[2] = molecular target: T1, Ubiquitin-activating enzyme e1, putative (Leishmania donovani (strain BPK282A1)) (UniProt E9BSI1); test: Leishmania donovani Ubiquitin Activating Enzyme (LdE1); type: functional; conditions: 30 µM
T1 sequence (whole entry): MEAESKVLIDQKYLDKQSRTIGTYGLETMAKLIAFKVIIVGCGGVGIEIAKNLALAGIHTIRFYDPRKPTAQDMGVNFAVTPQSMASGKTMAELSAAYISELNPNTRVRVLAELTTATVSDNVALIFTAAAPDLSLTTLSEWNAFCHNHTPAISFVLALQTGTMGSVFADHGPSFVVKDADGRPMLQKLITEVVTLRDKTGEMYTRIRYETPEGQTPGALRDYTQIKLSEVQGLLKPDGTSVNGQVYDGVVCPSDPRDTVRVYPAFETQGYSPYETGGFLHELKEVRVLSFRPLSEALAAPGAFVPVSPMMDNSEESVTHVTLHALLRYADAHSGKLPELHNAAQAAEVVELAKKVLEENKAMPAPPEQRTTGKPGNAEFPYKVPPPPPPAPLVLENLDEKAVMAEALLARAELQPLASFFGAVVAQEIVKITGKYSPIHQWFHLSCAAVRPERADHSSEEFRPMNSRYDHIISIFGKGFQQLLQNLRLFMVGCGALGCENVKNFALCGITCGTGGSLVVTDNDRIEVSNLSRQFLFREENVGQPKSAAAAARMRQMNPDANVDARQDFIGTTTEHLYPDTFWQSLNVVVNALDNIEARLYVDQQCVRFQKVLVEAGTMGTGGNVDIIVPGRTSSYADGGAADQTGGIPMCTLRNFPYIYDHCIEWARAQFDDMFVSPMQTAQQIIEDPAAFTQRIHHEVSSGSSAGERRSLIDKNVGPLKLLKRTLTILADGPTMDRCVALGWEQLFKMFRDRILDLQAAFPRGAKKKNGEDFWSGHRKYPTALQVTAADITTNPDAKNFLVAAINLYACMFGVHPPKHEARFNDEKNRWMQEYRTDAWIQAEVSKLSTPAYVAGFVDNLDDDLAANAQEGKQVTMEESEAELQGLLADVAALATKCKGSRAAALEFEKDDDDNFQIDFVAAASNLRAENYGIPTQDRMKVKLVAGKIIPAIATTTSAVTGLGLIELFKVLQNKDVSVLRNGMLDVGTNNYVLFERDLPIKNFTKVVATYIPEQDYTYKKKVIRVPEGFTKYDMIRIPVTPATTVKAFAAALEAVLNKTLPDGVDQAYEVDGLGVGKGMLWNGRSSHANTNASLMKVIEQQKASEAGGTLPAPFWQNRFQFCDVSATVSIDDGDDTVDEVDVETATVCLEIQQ

[3] = molecular target: Sialic acid-binding Ig-like lectin 9 (Homo sapiens) (UniProt Q9Y336); test: Hs-Siglec9 ALPHAscreen SOP 20170721; conditions: 10 µM
Sialic acid-binding Ig-like lectin 9 (Homo sapiens), sequence (Q9Y336 whole entry): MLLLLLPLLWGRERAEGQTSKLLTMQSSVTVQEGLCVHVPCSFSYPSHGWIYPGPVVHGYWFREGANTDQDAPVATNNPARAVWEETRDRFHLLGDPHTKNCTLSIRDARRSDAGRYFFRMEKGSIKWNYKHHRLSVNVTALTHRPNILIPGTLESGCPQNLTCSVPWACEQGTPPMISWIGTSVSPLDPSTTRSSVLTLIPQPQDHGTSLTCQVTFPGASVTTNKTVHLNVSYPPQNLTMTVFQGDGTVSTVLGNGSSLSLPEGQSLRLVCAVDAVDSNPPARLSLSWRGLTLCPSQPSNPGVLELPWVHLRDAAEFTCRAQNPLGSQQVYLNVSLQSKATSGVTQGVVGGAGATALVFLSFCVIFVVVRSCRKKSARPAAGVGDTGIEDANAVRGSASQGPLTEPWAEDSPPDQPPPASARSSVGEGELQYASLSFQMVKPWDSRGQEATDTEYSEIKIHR

Trypanosoma cruzi = test: Trypanosoma cruzi phosphomannomutase and mannose-1-phosphate guanylyltransferase assay; type: functional; conditions: 10 µM
[4] = molecular target: T2, Arginase-2, mitochondrial (Homo sapiens) (UniProt P78540); test: in vitro enzyme assay to detect the production of urea directly proportional to the activity of Arginase II; type: functional; conditions: 33.3 µM; further: in the data most compounds retested in dose-response had high values
T2 sequence (whole entry): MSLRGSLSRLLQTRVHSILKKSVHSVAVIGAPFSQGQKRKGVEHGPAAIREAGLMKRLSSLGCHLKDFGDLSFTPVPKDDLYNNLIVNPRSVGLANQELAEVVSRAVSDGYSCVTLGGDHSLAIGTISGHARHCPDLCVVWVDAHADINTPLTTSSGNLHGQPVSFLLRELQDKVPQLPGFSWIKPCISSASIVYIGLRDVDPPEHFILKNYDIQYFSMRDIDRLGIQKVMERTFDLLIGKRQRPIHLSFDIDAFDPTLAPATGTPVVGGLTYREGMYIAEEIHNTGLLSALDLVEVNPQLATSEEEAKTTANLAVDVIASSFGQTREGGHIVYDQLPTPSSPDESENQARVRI

[5] = molecular target: T3, Proteasome subunit beta (Trypanosoma cruzi) (UniProt O96673); test: Trypanosoma cruzi proteasome chymotrypsin-like activity (TcProtChymo) assay.; further: in the data most compounds retested in dose-response had high values; type: functional; conditions: 9.37 µM
T3 sequence (whole entry): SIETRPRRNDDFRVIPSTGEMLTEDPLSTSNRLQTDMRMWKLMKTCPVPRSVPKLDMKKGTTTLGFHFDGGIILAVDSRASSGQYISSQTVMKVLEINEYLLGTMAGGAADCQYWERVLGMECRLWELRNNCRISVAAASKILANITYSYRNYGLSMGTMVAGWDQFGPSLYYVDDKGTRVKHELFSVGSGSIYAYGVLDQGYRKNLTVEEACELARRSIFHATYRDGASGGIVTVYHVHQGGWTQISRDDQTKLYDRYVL

Homo sapiens = organism: Homo sapiens; test: To identify inhibition of the IFN signalling (Jak-Stat) pathway via expression of an eGFP reporter gene under the control of an IFN-stimulated response element (ISRE) containing MxA promoter.; type: functional; conditions: 30 µM
[6] = molecular target: T4, Tyrosyl-tRNA synthetase, putative (Trypanosoma cruzi (strain CL Brener)) (UniProt Q4DSP6); test: Trypanosoma cruzi tyrosyl tRNA synthetase (TcYRS) _High Tyrosine SOP; type: functional; conditions: 30 µM; further: in the data most compounds retested in dose-response had high values
T4 sequence (whole entry): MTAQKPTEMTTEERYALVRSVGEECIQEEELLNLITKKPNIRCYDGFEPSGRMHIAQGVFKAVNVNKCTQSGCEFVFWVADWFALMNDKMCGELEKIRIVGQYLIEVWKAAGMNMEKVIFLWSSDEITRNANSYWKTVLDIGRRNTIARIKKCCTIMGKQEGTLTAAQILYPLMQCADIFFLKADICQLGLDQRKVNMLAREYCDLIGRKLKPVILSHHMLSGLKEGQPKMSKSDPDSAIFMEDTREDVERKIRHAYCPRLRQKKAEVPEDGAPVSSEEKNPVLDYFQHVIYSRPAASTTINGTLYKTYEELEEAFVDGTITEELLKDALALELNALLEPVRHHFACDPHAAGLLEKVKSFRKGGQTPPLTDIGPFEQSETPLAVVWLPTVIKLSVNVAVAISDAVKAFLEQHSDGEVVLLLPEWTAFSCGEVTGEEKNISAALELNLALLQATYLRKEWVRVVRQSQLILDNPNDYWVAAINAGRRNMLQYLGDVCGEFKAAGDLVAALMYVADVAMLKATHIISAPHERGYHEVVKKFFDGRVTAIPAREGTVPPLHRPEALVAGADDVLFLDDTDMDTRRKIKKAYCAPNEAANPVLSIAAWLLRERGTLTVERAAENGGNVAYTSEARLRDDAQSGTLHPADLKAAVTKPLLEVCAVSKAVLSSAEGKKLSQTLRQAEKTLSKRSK

[7] = molecular target: T4, Tyrosyl-tRNA synthetase, putative (Trypanosoma cruzi (strain CL Brener)); test: Trypanosoma cruzi tyrosyl tRNA synthetase (TcYRS) SOP; type: functional; conditions: 30 µM
[8] = molecular target: Chromo domain-containing protein 1 (Saccharomyces cerevisiae (strain ATCC 204508 / S288c) (Baker's yeast)) (UniProt P32657); test: ScCHD-1 Enzyme Inhibition Assay; type: functional; conditions: 30 µM; further: in the data most compounds retested in dose-response had high values
Chromo domain-containing protein 1 (Saccharomyces cerevisiae (strain ATCC 204508 / S288c) (Baker's yeast)), sequence (P32657 whole entry, the tested form may be a part): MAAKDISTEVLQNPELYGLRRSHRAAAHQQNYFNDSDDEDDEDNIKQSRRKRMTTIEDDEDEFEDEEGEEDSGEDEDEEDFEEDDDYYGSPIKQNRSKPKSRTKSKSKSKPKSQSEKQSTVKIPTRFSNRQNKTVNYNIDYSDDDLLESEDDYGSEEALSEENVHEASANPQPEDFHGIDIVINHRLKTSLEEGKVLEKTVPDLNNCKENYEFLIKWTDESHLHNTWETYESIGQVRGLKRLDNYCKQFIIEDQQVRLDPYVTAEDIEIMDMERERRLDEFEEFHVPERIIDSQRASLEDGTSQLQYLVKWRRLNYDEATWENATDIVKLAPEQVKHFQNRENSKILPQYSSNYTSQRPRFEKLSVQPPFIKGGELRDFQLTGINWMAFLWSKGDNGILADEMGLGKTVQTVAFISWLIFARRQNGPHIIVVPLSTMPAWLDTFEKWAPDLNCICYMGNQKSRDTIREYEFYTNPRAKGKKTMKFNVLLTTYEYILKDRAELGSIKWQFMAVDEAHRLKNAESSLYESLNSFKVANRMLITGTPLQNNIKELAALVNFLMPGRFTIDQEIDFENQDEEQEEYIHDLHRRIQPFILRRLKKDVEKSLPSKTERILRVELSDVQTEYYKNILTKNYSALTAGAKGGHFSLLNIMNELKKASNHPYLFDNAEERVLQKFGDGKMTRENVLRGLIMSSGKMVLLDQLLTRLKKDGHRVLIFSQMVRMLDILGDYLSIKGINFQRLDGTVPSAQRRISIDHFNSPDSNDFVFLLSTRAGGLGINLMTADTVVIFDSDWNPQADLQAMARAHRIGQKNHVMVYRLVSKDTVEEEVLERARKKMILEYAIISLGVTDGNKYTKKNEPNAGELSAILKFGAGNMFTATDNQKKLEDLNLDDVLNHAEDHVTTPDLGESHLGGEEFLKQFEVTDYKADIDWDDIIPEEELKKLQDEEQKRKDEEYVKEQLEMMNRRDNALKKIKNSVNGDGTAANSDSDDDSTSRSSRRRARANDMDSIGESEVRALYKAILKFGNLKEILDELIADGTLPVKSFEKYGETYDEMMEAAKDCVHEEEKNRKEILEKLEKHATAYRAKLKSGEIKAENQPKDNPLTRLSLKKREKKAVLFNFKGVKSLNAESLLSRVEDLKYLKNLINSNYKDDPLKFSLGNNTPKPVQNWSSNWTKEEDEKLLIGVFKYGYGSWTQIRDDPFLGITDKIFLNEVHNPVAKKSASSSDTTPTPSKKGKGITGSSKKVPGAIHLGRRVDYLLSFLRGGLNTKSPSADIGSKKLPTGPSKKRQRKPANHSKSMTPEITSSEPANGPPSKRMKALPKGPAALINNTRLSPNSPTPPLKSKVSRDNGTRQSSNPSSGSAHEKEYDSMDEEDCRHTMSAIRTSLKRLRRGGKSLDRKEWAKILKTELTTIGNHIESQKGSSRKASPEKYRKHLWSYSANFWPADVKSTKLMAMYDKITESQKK

Protein translocase subunit SecA (Escherichia coli (strain K12)), sequence (P10408 whole entry): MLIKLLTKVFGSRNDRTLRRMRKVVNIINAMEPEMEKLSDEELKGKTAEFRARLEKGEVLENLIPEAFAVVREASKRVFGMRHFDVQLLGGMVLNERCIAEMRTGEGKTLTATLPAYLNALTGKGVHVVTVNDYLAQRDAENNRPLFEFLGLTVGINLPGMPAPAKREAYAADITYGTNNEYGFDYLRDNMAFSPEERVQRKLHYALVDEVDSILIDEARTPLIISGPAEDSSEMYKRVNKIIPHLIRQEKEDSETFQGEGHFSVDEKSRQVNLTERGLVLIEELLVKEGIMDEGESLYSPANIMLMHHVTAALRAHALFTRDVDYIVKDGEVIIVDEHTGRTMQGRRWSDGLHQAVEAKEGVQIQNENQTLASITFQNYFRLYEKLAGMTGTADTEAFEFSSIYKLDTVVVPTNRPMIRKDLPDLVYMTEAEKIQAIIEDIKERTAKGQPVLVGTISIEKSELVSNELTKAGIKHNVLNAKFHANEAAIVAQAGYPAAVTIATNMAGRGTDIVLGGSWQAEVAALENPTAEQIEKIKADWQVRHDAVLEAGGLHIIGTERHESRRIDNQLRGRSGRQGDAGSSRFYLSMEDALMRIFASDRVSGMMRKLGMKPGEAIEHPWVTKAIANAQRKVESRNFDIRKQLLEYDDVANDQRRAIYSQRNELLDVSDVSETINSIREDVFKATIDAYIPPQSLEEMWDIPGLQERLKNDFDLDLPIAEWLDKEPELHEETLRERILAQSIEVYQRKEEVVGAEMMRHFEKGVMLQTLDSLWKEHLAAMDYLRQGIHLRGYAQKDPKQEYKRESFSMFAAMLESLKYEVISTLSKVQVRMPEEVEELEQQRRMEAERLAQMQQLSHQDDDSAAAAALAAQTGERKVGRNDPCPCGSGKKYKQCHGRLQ

Row | SMILES | Percent Effect [1] | Percent Effect [2] | Percent Effect [3] | Percent Effect (Trypanosoma cruzi) | Percent Effect [4] | Percent Effect [5] | Percent Effect (Homo sapiens) | Percent Effect [6] | Percent Effect [7] | Percent Effect [8]
1 | CCc1nc(CN(C)C2CCN(CCS(C)(=O)=O)C2)no1 (stereo not given) | -1.27% | 18.7% | -4.89% | 0% | -1.77% | 16.9% | 4.92% | 5.79% | 17.9% | -5.25%
2 | COC[C@@H]1CC[C@H]2[C@H](CCN2S(=O)(=O)c2cccc(C)c2)O1 | -1.1% | 6.49% | -6.71% | -4.38% | 2.43% | 16.1% | -2.75% | 0.526% | 5.13% | -2.87%
3 | CN1CCOC(CNC(=O)CCCOCCc2ccccc2)C1 (stereo not given) | -3.33% | 17.9% | -5.99% | 9.86% | 3.28% | 9.13% | 19.5% | 4.31% | 22.9% | -6.94%
4 | Cc1ccc(C(=O)N2Cc3c(CN4CCCCC4)nn(C)c3C2)cc1C | -5.88% | -1.3% | -4.75% | -3.02% | -4.86% | 17.9% | -26.6% | -11.1% | -12.8% | -3.91%
5 | COC(=O)Cn1c(=O)nc2n1C(=O)N(c1ccccc1)C2 | -4.54% | 5.41% | -1.57% | -7.27% | 5.94% | 9.76% | 17% | 3.72% | 9.76% | -2.64%
6 | CCc1n[nH]c(C2CN(C(=O)c3ncoc3C(C)C)CCO2)n1 (stereo not given) | 1.99% | 15.6% | 8.33% | -0.746% | -2.25% | 2.46% | 17.6% | 2.94% | 18.8% | -8.96%
7 | NC(=O)CN1CCC(C(=O)N2CCCC(OCc3cccnc3)C2)CC1 (stereo not given) | -5.86% | 2.7% | 1.65% | -2.23% | -0.35% | 6.16% | 9.22% | 4.79% | 14.6% | 1.71%
8 | CCNC(=O)c1ccc(CNCc2c(C)nn(C)c2N(C)C)cc1 | -4.63% | 21.3% | 1.18% | 5.62% | -0.444% | 22.3% | 2.98% | 4.74% | 12.8% | -11.6%
9 | CCCS(=O)(=O)N1CCN(c2ccnc(N3CCCC3)n2)CC1 | -0.256% | 0% | 12.4% | 6.89% | 8.04% | 6.85% | -21.8% | 2.66% | 4.88% | -3%
10 | CC(Cn1cccn1)NC(=O)N1CCN(Cc2cccs2)CC1 (stereo not given) | -1.74% | 18.7% | -3.71% | 5.42% | -3.1% | 17.4% | 12.5% | 2.63% | 12.8% | 71.3%
11 | CC(C)c1nnc2n1CCN(C(=O)c1ccnc(N(C)C)c1)C2 | -5.81% | 10.7% | 7.33% | 0% | -5.76% | 16.9% | -3.26% | 3.68% | 10.3% | -12.4%
